Each structure is given as a SMILES string. About 83,000 compounds went through this panel and 20% of them were active in at least one assay; those are over-represented in the sample as a whole.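 Single-dose data. Exposure time 48 hours. Values below 10 considered active.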 A number with no mark means an inactive call. The source made the active and inactive calls.

Some test systems named below: NCI-H23 lung; NCI-H226 lung; NCI-H322M lung; HOP-62 NSCLC; NCI-H460 lung; HOP-92 NSCLC; NCI-H522 lung; A549/ATCC NSCLC; 786-0 renal; COLO 205 colon; DU-145 prostate; K-562 leukemia; MALME-3M melanoma; MDA-MB-231 breast; RXF 393 renal; SF-268 CNS; SF-295 CNS; SF-539 CNS; UACC-257 melanoma; M14 melanoma.
Common to all, as to assay: NCI-60 one-dose screen, 48 h (100 = growth as untreated, 0 = no growth, -100 = all killed)
Holding throughout (settings): 10 µM unless noted

For the molecule `Cc1cc2nc(C(Cl)Cl)nc(-c3ccccc3)n2n1`, the growth with NCI-H23 lung was 33.6%; in the test with NCI-H226 lung it was 90.7%; in the test on NCI-H322M lung it was 10.9%; with HOP-62 NSCLC, 31.9%; in the test with NCI-H460 lung, -50% (active); in the test with HOP-92 NSCLC, 72.9%. In addition, the growth in the test on NCI-H522 lung was 72.4%; with A549/ATCC NSCLC it was 4.73% (active); with 786-0 renal it was 92.4%; with COLO 205 colon, 1.99% (active); with DU-145 prostate, -6.97% (active); in the test with K-562 leukemia, 66.4%. Also, the growth with MALME-3M melanoma is 113%; in the test on MDA-MB-231 breast it was 62.7%; in the test with RXF 393 renal, 9.08% (active); with SF-268 CNS, 77.8%; with SF-295 CNS it was 55.7%; with SF-539 CNS, 76.7%. Also, the values for the growth in the test with UACC-257 melanoma and in the test on M14 melanoma were 93% and 73.3%, respectively.

Take `COc1ccc2c(c1)c(-c1nc(-c3cn(C)c4ccncc34)cs1)cn2C`: the growth in the test on NCI-H23 lung was 92.2%; in the test on NCI-H226 lung, 113%; with NCI-H322M lung, 95.7%; in the test with HOP-62 NSCLC, 94.7%; with NCI-H460 lung, -64.5% (active); with HOP-92 NSCLC it was 81.8%. Moreover, the growth with NCI-H522 lung was 87.3%; with A549/ATCC NSCLC it was 2.44% (active); in the test on 786-0 renal, 84.8%; in the test on COLO 205 colon it was 92.6%; in the test on DU-145 prostate it was -21.9% (active); with K-562 leukemia it was -48.9% (active). The growth was -53.6% (active) in the test with MALME-3M melanoma; -61.2% (active) in the test on MDA-MB-231 breast; -91.7% (active) in the test on RXF 393 renal; 88.5% in the test on SF-268 CNS; 55.3% with SF-295 CNS; 57.4% in the test with SF-539 CNS. The values for the growth in the test on UACC-257 melanoma and in the test with M14 melanoma were 114% and -90.3% (active), respectively.

For the molecule `C#CCOc1cccc(Nc2ncnc3c(NC(=O)CCl)cccc23)c1`, the growth was 6.09% (active) in the test with NCI-H23 lung; 48.9% in the test with NCI-H226 lung; 72.5% in the test on NCI-H322M lung; 95.7% in the test on HOP-62 NSCLC; 51.2% with NCI-H460 lung; -62.1% (active) in the test on HOP-92 NSCLC. Besides, the growth in the test with NCI-H522 lung was -73.5% (active); with A549/ATCC NSCLC, 47.4%; in the test with 786-0 renal, -45.4% (active); in the test on COLO 205 colon, -55.5% (active); in the test with DU-145 prostate, 58.9%; in the test on K-562 leukemia, -21.7% (active). In addition, the growth in the test with MALME-3M melanoma is -74.7% (active); with MDA-MB-231 breast it was -25.6% (active); with RXF 393 renal, 56.2%; with SF-268 CNS it was 3.94% (active); in the test on SF-295 CNS, 95.6%; with SF-539 CNS, -91.3% (active). In addition, the growth was 56.9% with UACC-257 melanoma and 5.19% (active) in the test with M14 melanoma.

As for `CNC1=C(Br)C(=O)c2c(C(=O)OC)c(C)nc(C)c2C1=O`, the growth is 31.8% in the test with NCI-H23 lung; 86.3% with NCI-H226 lung; 81.5% in the test on NCI-H322M lung; 99.9% in the test with HOP-62 NSCLC; 30.4% in the test on NCI-H460 lung; 104% in the test on HOP-92 NSCLC. Also, the growth is 64.3% in the test with NCI-H522 lung; 58.1% with A549/ATCC NSCLC; 102% in the test with 786-0 renal; 30.9% with COLO 205 colon; 57.9% in the test with DU-145 prostate; 64.4% in the test on K-562 leukemia. For the same molecule, the growth is -26.6% (active) with MALME-3M melanoma; 71.6% with MDA-MB-231 breast; 63.5% in the test on RXF 393 renal; 73.5% with SF-268 CNS; 78.3% with SF-295 CNS; 82.8% in the test on SF-539 CNS. Further, the values for the growth in the test on UACC-257 melanoma and with M14 melanoma were 56.1% and 31.4%, respectively.

As for `C=CCNc1ccc2c3c(cccc13)C(=O)N(CC=C)C2=O`, the growth with NCI-H23 lung was 96%; in the test on NCI-H226 lung, 93.7%; with NCI-H322M lung it was 102%; in the test on HOP-62 NSCLC it was 108%; with NCI-H460 lung, 99.9%; with HOP-92 NSCLC it was 49.6%. Also, the growth with NCI-H522 lung was 99.4%; in the test on A549/ATCC NSCLC, 103%; with 786-0 renal, 101%; in the test on COLO 205 colon, 110%; in the test with DU-145 prostate, 102%; in the test with K-562 leukemia it was 96.7%. For the same molecule, the growth in the test on MALME-3M melanoma is 111%; in the test with MDA-MB-231 breast, 88.9%; with RXF 393 renal, 99.7%; in the test on SF-268 CNS, 96.2%; with SF-295 CNS, 106%; with SF-539 CNS it was 93.7%. Also, the growth in the test with UACC-257 melanoma was 114%; in the test on M14 melanoma it was 108%.

For `CN1CCN(Cc2ccc(NC(=O)c3cncc(C#Cc4cnc(N)c5ccc(C#N)cc45)c3)cc2C(F)(F)F)CC1`, the growth in the test with NCI-H23 lung was -22% (active); in the test on NCI-H226 lung it was -35.1% (active); with NCI-H322M lung it was 26.6%; in the test on HOP-62 NSCLC, 2.55% (active); in the test on NCI-H460 lung it was -49.3% (active); in the test on HOP-92 NSCLC it was -15.2% (active). Moreover, the growth with NCI-H522 lung is 5.63% (active); with A549/ATCC NSCLC, -53% (active); in the test with 786-0 renal, -71.8% (active); with COLO 205 colon it was -71.9% (active); in the test with DU-145 prostate, -7.64% (active); in the test on K-562 leukemia it was 0.252% (active). Also, the growth with MALME-3M melanoma is -72.6% (active); in the test with MDA-MB-231 breast, -81.7% (active); in the test on RXF 393 renal it was -90.7% (active); with SF-268 CNS, -69.4% (active); in the test with SF-295 CNS, 38.8%; in the test on SF-539 CNS it was -57.6% (active). Moreover, the growth in the test on UACC-257 melanoma was 6.11% (active); in the test with M14 melanoma it was -83.9% (active).

With `O=C(Nc1ccccc1C(F)(F)F)C1=NCCCCN1`, the growth with NCI-H23 lung is 98.5%; in the test with NCI-H226 lung, 96.1%; with NCI-H322M lung it was 95.1%; in the test with HOP-62 NSCLC, 100%; in the test on NCI-H460 lung, 105%; in the test with HOP-92 NSCLC, 97.9%. In addition, the growth was 86.8% in the test with NCI-H522 lung; 102% in the test on A549/ATCC NSCLC; 98.8% in the test with 786-0 renal; 110% in the test on COLO 205 colon; 106% with DU-145 prostate; 94.4% in the test with K-562 leukemia. The growth in the test on MALME-3M melanoma was 103%; in the test on MDA-MB-231 breast it was 102%; with RXF 393 renal, 97%; in the test with SF-268 CNS, 96.8%; with SF-295 CNS, 93.6%; in the test with SF-539 CNS, 96.1%. The figures for the growth with UACC-257 melanoma and with M14 melanoma were 99% and 98.3%, respectively.

Values taken from PubChem BioAssay (NCI).
